Rows were chosen to be rich in hits. Some 1% of all compounds tested hit in one or more screens of this group.
TRb SRC2 PPI: disrupts binding of human TR beta to SRC2; 280,000 compounds, 0.065% hits; TRbeta-SRC2 peptide binding, fluorescence polarization; receptor liganded with 1 µM T3; Potency, µM (top dose mostly 106 µM), for the others: at the top dose activity change, negative = inhibition, usual class: inhibitors; AID 1469; P10828;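 also: potency is read from the fitted curve at half-maximal effect; plate controls were bound peptide for no effect and peptide without receptor for full effect; nearly all actives have a fitted effect of over 50% in size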
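Decrease in fluorescence polarization of 20 nM Texas Red SRC2 coactivator peptide flagged inhibition of its binding to 0.6 uM TRb LBD; 1 uM T3 included, incubation 5 hr, ex 555/em 632 nm.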
FBPA coupling cs: counter-screen for Giardia aldolase inhibitors: coupling enzyme system; coupling enzyme system counterscreen, AmpLite Red fluorescence; activity change, negative = inhibition, % at 58.2 µM, hits read low; 290,000 compounds, 0.67% hits; AID 2472; in the data active = activity change below about -30%; also: % is scaled to controls: 0 for no effect and ±100 for the full control effect
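Coupling enzymes only (glyceraldehyde-3-phosphate) + compound, at 57.5 uM final, 10 min RT; add substrate/coupling/AmpLite Red mix, 20 min RT; fluorescence ex 525/em 598 nm. Actives flag coupling-system interference.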
TR SRC2 fluor cs: Texas Red fluorescence interference in TRb-SRC2 counter-screen | TRb/SRC2 Texas Red total fluorescence interference | Potency, µM (top dose mostly 106 µM), inactives show at the highest dose fluorescence change, negative = quenching | 280,000 compounds, 0.29% hits | AID 1479; active = well fitted curve in either direction with a large enough effect; inconclusive = small, poorly fitted or top-dose-only effect; also: potency is read from the fitted curve at half-maximal effect; % is scaled to controls: 0 for no effect and ±100 for the full control effect
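Human TRβ ligand-binding domain (0.6 uM) and Texas Red SRC2 peptide (20 nM) in Tris buffer with 1 uM T3 and 5% DMSO were incubated with pinned compound for 5 hr at ambient temperature. Total fluorescence was computed as S + 2P (555/632 nm).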
TSHR antag: antagonists of human thyroid stimulating hormone receptor; TSHR-expressing cells, TSH-stimulated cAMP HTRF, 2 h; active compounds read low; P16473; 330,000 compounds, 0.2% hits; activity change, negative = inhibition, % at 11.5 µM;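 active = activity change below a set negative limit, meaning inhibition stronger than a set level, cut at about -70% in these data; inconclusive = activity change between two set negative limits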; also: % is scaled to controls: 0 for no effect and ±100 for the full control effect
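Antagonism was scored as loss of TSH-driven cAMP in TSHR cells, stimulated with 4nM TSH (EC80) for 2 hours at 37 deg C and detected by homogeneous HTRF competition immunoassay.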
NPSR antagonist: antagonists of human neuropeptide S receptor cAMP signaling | Q6W5P4 | CHO-NPSR cells, cAMP TR-FRET, antagonist mode | Potency, µM (doses to about 38.3 µM), without a hit: at the highest dose activity change, negative = inhibition, usual class: inhibitors | 220,000 compounds, 1% hits; also: potency is read from the fitted curve at half-maximal effect; % is scaled to controls: 0 for no effect and ±100 for the full control effect; nearly all actives have a fitted effect of over 50% in size
Target sequence (Q6W5P4 whole entry, looked up): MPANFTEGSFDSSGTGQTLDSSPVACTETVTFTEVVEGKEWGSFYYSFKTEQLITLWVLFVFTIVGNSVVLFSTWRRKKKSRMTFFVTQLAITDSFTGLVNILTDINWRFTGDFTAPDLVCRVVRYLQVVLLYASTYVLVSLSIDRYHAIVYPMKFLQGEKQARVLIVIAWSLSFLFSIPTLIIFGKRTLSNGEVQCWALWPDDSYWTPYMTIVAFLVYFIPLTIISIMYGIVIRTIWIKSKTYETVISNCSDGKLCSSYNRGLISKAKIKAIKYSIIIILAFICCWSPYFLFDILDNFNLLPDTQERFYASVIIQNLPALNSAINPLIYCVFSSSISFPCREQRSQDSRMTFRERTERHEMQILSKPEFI
TCR activator: T cell receptor activation; Potency, µM (top dose mostly 9.22 µM), inactives show at the top dose activation of IL-2 secretion, most hits filed as activators; primary human leukocytes, anti-CD3, IL-2 HTRF, 48 h; 330,000 tested, under 10 active; also: % of control where 0% means no effect
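IL-2 release read by HTRF sandwich (Eu cryptate donor, d2 acceptor, 665 nm emission) after 48 hr exposure of primary human leukocytes to compound together with anti-CD3 beads in the absence of co-stimulatory signals.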
Starred values were filed as active, the others as inactive; ? = inconclusive; . = not tested or not shown; [ ] = another dose, or the depositor's remark. Unless noted, calls follow the shape of the dose curve; as a rule, active = well fitted curve in the direction sought with a large enough effect; inconclusive = small, poorly fitted or top-dose-only effect, or another doubt; inactive = no such curve, though single readings can be large; an effect the other way counts as inactive or inconclusive.

SMILES | TRb SRC2 PPI | FBPA coupling cs | TR SRC2 fluor cs | TSHR antag | NPSR antagonist | TCR activator
Cc1ccc(-c2ccc(/C=N/N=C3/NC(=O)C(CC(=O)O)S3)o2)c([N+](=O)[O-])c1 (configuration not stated) | -1.1% | -6.0 | -3.5% | -72.0* | -8.8%[46.1 µM] | 1.1%
CC1(c2ccccc2)CC(C)(C)N2C(=O)/C(=C3\SC(=S)NC3=O)c3cccc1c32 (configuration not stated) | -7.4% | 1.1 | -3.6% | -10.7 | 5.01µM* | -3.0%[46.1 µM]
Brc1ccc(-c2nc(N/N=C/c3cccnc3)c3ccccc3n2)cc1 | -2.7% | -1.5 | -7.7% | -3.8 | 10µM* | -3.0%
Cc1nc([N+](=O)[O-])cn1CCC#N | 5.0% | 2.6 | 0.7% | 2.3 | -33.6% | 4.5%
NC(=O)C1CCN(c2nc(-c3cccc4ccccc34)cs2)CC1 | . | . | . | 3.8 | . | .
O=C(CSc1nc2ccc(N3CCOCC3)cc2c(=O)n1CCc1ccccc1)NCC1CCCO1 (configuration not stated) | -4.5% | -31.5* | -1.9% | 2.7 | -18.3% | -4.8%
O=C(Nc1ccc2c(c1)N(S(=O)(=O)c1cccs1)CCC2)c1c(F)cccc1Cl | . | . | . | 2.4 | . | -1.4%
COc1cc(Cl)cc2c1Sc1ccccc1/C2=C/CCN(C)C | 2.9% | 0.5 | 0.2% | -13.1 | 2.2%[46.1 µM] | 2.3%[46.1 µM]
CCCSc1ncc(Cl)c(C(=O)N(Cc2ccc(N(C)C)cc2)C2CCS(=O)(=O)C2)n1 (configuration not stated) | -12.9%[53 µM] | . | 4.47µM*[quencher] | . | . | .
COc1ccccc1CNC(=O)CCCCn1c(=O)c2ccccc2n(CC(=O)Nc2cccc(Cl)c2)c1=O | 4.5% | . | 4.6% | . | . | .
O=C(Nc1cccc(Cl)c1)Nc1nnc(-c2ccncc2)s1 | 2.6% | 0.2 | -1.9% | -73.3* | -25.3% | -2.0%[46.1 µM]
CCOc1ccccc1NC(=O)c1nc(S(=O)(=O)Cc2ccccc2)ncc1Cl | . | . | . | -74.9* | . | -9.9%
COc1ccc2c(CNCCc3ccc(SC)cc3)c(C(=O)O)n(Cc3ccc(F)cc3)c2c1 | 8.1% | . | -0.7% | . | . | .
CCCN(CCC(=O)Nc1cc(OC)cc(OC)c1)CC1CC1 | -1.6% | -35.6* | -4.5% | -5.8 | -11.7%[46.1 µM] | -6.5%
CCOc1ccccc1OCCCC(=O)Nc1ccc(OC)nc1 | -22.3% | -31.8* | 1.0% | 8.9 | -8.2%[46.1 µM] | 3.9%
Cc1cc(=O)n(CC(=O)NC(C)c2ccccc2)c2c1c(C)nn2-c1cccc(F)c1 (configuration not stated) | -23.5% | . | 251µM*[quencher] | . | . | .
COc1ccc(NCc2nnc(SCC(=O)N3CCCc4ccccc43)n2C)cc1 | -11.5% | -38.3* | 1.4% | -0.6 | ? | -31.6%
C=CCn1c(NC(=O)c2ccccc2Cl)c(C#N)c2nc3ccccc3nc21 | ? | -51.6* | -18.1% | 1.6 | 4.4%[46.1 µM] | 1.6%
CC(=O)Nc1ccc(NC(=O)c2ccco2)cc1 | -5.7% | -14.8 | -2.1% | 2.5 | -13.9%[46.1 µM] | -2.4%
O=C(CS(=O)(=O)c1cccc2nsnc12)NCc1ccc(Cl)cc1 | -18.3% | . | 1.78µM*[quencher] | . | . | .
CCCS(=O)(=O)c1c(S(=O)(=O)CCC)c2c(N)cccn2c1C(=O)c1ccc(F)cc1 | 12.6% | -37.7* | 4.0% | -3.3 | -13.5%[46.1 µM] | -2.1%
CCCCOc1ccc(/C(O)=C2/C(=O)C(=O)N(CCCOC)C2c2ccncc2)cc1 (configuration not stated) | -12.7% | 11.4 | -0.9% | -0.1 | -5.2%[46.1 µM] | -3.3%
c1ccc2c(c1)Cc1ccccc1-2 | 0.4%[201 µM] | . | -3.4%[201 µM] | . | . | .
CCC/C(=N\OCC)C1=C(O)CC(O)(CC(C)S(=O)(=O)CC)CC1=O (configuration not stated) | 1.0%[201 µM] | . | 4.1%[201 µM] | . | . | .
Oc1ccccc1C1Nc2cccc3cccc(c23)N1 | 0.8% | -34.5* | -2.2% | -48.6 | -5.0%[46.1 µM] | -2.3%
COc1cccc2c1C(=O)c1c(O)c3c(c(O)c1C2=O)C[C@](O)(C(=O)CO)C[C@H]3O[C@@H]1C[C@H](N)[C@H](O)[C@H](C)O1 | 14.1µM* | -2.4 | 15.8µM*[fluorescent] | . | . | .
CC(C)(C)C(=O)NC(Nc1cccc2cccnc12)C(Cl)(Cl)Cl (configuration not stated) | -22.8% | -66.3* | -2.0% | -11.7 | ? | -6.7%

Screening results deposited in PubChem BioAssay by National Center for Advancing Translational Sciences (NCATS).
